Results published in PubChem BioAssay (Tox21).
Several values for one entry are separate records, joined by “and”; a condition that tells them apart may be missing. Equal values may be shown once. Results filed as inconclusive are left out. A call without a number means that no potency is given here. A structure can be active in one record and inactive in another. Activity calls are given as the source filed them. Unless noted, the call rests on the fitted dose curve; in most records, active means well fitted curve in the direction sought with a large enough effect in the repeat runs; inconclusive means weak or mixed curves; inactive means no such curve, though single readings can be large; an effect the other way counts as inactive or inconclusive.

What was measured:
[1] = A CellTox Green Cytotoxicity Assay to monitor cytotoxicity in HepG2 cells - 8 hour (AID 1224890); further: nearly all actives have a fitted effect of over 45% in size
Outline: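 Nonlytic assay: viable cells exclude the dye, so fluorescence scales with cell death. HepG2 at 600 cells/well, compounds added after 5 h, signal read across 40 h.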

[2] = qHTS assay to identify small molecule antagonists of the estrogen receptor alpha (ER-alpha) signaling pathway using the BG1 cell line in the presence of 0.1 nM 17-beta-estradiol - cell viability counter screen (AID 1259241); further: nearly all actives have a fitted effect of over 40% in size; further: potency means the concentration at half of the fitted maximal effect
Outline: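 Estradiol-stimulated (0.1 nM) VM7Luc4E2 cells exposed to compounds 22 hr; viability measured by fluorescence of cleaved CellTiter-Fluor substrate after 30 min.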

[3] = qHTS assay to identify small molecule antagonists of the androgen receptor (AR) signaling pathway using the MDA cell line in the presence of 0.5 nM R1881 - cell viability counter screen (AID 1259242); further: nearly all actives have a fitted effect of over 45% in size; further: potency means the concentration at half of the fitted maximal effect
Outline: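 R1881 at 0.5 nM final stimulated MDA-kb2 cells during 16 hr compound treatment at 37C. Cytotoxicity read: CellTiter-Fluor fluorescence after 30 min.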

[4] = qHTS assay to identify small molecule phospholipidosis (PLD) inducers (AID 1259344; active means well fitted curve in the direction sought with a large enough effect; an effect the other way counts as inactive or inconclusive)
Outline: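 Fluorescent phospholipid staining (LipidTOX Red) measured by automated microscopy in fixed HepG2 cells after 24 h treatment; nuclei counterstained with Hoechst 33342; amiodarone as reference inducer.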

[5] = qHTS assay to identify small molecule HDAC inhibitors (AID 1259364); further: potency means the concentration at half of the fitted maximal effect;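 further: wild-type HCT-116 cells with endogenous class I/II HDAC activity; nearly all actives have a fitted effect of over 45% in size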
Outline: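 Relative class I and II HDAC activity is taken from the luminogenic signal in HCT-116 cells, with compound exposure 2 hr and reagent development 30 min at room temperature.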

[6] = qHTS assay to identify small molecule HDAC inhibitors - cell viability counter screen (AID 1259365); further: series mostly up to about 92 µM; nearly all actives have a fitted effect of over 50% in size
Outline: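 After overnight seeding at 1,500 cells per well, wild-type HCT-116 cultures took up compounds in DMSO for 2hr at 37 C. Viable cell content came from luminescence with CellTiter-Glo.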

[7] = qHTS assay to identify small molecule agonists of the sonic hedgehog signaling (Shh) pathway - cell viability counter screen (AID 1259366); further: nearly all actives have a fitted effect of over 50% in size
Outline: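 Same-well cytotoxicity read. Gli1-Luc reporter 3T3 cells; compounds 24hr, 37C/5% CO2; CellTiter-Fluor fluorescence.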

[8] = qHTS assay to identify small molecule antagonists of the sonic hedgehog signaling (Shh) pathway - cell viability counter screen (AID 1259367); further: nearly all actives have a fitted effect of over 55% in size; further: potency means the concentration at half of the fitted maximal effect
Outline: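 Using CellTiter-Fluor, viability of Gli1-Luc reporter 3T3 cells is read by fluorescence in the wells used for the Shh luciferase assay. Treatment lasts 23 hr with conditioned medium, then reagent 1 hr at 37C.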

[9] = qHTS assay to identify small molecule agonists of the sonic hedgehog signaling (Shh) pathway (AID 1259368; calls by dose curve;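 further: NIH/3T3-derived 3T3Gli1-Luc cells carrying a stable Gli1-driven firefly luciferase reporter; series mostly up to about 92 µM; nearly all actives have a fitted effect of over 15% in size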)
Outline: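 Mouse fibroblast (NIH/3T3) reporter cells with stably integrated Gli1-Luc were treated 24 hr with compound; firefly luciferase luminescence served as the read-out.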

[10] = qHTS assay to identify small molecule antagonists of the sonic hedgehog signaling (Shh) pathway (AID 1259369; calls by dose curve; further: nearly all actives have a fitted effect of over 45% in size; further: potency means the concentration at half of the fitted maximal effect)
Outline: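 Conditioned medium drives Shh signalling in 3T3Gli1-Luc cells; compounds in DMSO co-applied, 24hr at 37 C, then luciferase luminescence.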

[11] = target: Estrogen receptor beta (Homo sapiens) (UniProt Q92731); test: qHTS assay to identify small molecule agonists of the estrogen receptor beta (ER-beta) signaling pathway (AID 1259377; active means well fitted activation curve with a large enough effect in the signal ratio in the repeat runs, not every such curve was filed as active; the % refers to the signal ratio)
Sequence of Estrogen receptor beta (Homo sapiens) (Q92731 whole entry, looked up): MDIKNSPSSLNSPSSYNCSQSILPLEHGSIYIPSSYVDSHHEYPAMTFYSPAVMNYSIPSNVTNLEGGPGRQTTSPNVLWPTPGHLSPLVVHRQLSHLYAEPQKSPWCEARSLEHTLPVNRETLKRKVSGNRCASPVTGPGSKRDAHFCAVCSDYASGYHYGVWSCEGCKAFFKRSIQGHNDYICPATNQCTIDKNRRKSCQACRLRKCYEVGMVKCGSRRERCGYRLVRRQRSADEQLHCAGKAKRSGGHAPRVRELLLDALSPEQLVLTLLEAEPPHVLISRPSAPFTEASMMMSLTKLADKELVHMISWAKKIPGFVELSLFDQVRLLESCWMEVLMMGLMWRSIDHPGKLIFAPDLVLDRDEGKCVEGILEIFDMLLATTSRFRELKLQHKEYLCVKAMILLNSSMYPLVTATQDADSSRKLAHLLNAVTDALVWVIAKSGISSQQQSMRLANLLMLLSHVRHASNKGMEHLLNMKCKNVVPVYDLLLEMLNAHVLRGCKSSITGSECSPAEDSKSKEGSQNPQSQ
Outline: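 Read-out: beta-lactamase FRET fluorescence. Cell line: ER-beta-UAS-bla HEK293T in 2% charcoal-stripped FBS. Exposure: 16 hr at 37C. Substrate step: 2 h at room temperature.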

[12] = target: Estrogen receptor beta (Homo sapiens) (UniProt Q92731); test: qHTS assay to identify small molecule antagonists of the estrogen receptor beta (ER-beta) signaling pathway (AID 1259378; active means well fitted inhibition curve with a large enough effect in the signal ratio in the repeat runs, not every such curve was filed as active; the % refers to the signal ratio)
Outline: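 Antagonist mode: compounds added to beta-lactamase reporter HEK293T ER-beta-UAS cells stimulated with E2 (1nM final), 16 hr at 37C. LiveBLAzer B/G FRET substrate, 2 hours room temperature, fluorescence read-out.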

[13] = qHTS assay to identify small molecule agonists of the androgen receptor (AR) signaling pathway in the presence of an antagonist - cell viability counter screen (AID 1259379); further: nearly all actives have a fitted effect of over 25% in size; further: potency means the concentration at half of the fitted maximal effect
Outline: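 A CellTiter-Fluor read-out measured viability of MDA-kb2 reporter cells (MMTV promoter with AR and GR response elements). Treatment: nilutamide 3.0uM final with compounds at 15 concentrations, 16 hr, 37C, 0% CO2.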

[14] = qHTS assay to identify small molecule agonists of the estrogen receptor beta (ER-beta) signaling pathway - cell viability counter screen (AID 1259380); further: nearly all actives have a fitted effect of over 30% in size; further: potency means the concentration at half of the fitted maximal effect
Outline: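 Cells used were ER-beta-UAS-bla HEK293T in medium with 2% charcoal-stripped FBS. They were treated for 16 hr at 37C. Viability came from CellTiter-Glo luminescence.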

[15] = qHTS assay to identify small molecule antagonists of the estrogen receptor beta (ER-beta) signaling pathway - cell viability counter screen (AID 1259382); further: series mostly up to about 92 µM; nearly all actives have a fitted effect of over 55% in size
Outline: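 Agonist-stimulated (1nM E2) ER-beta-UAS-bla HEK293T cells are incubated with library compounds for 16 hr at 37C. Cell viability is then assessed in the reporter-assay wells by adding CellTiter-Glo and reading luminescence after 30 min.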

[16] = qHTS assay to identify small molecule agonists or antagonists of the thyroid stimulating hormone receptor (TSHR) signaling pathway - wild type cell line counter screen (AID 1259384; calls by dose curve)
Outline: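 Counter screen in untransfected Hek293: compounds (15-point titration, triplicate) plus phosphodiesterase inhibitor Ro20-1724 added after 18 h plating; 30 min RT. Intracellular cAMP via competitive d2/cryptate immunoassay, 1 h incubation.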

[17] = target: Thyrotropin receptor (Homo sapiens) (UniProt P16473); test: qHTS assay to identify small molecule antagonists of the thyroid stimulating hormone receptor (TSHR) signaling pathway (AID 1259385; calls by dose curve; further: nearly all actives have a fitted effect of over 20% in size)
Sequence of Thyrotropin receptor (Homo sapiens) (P16473 whole entry, looked up): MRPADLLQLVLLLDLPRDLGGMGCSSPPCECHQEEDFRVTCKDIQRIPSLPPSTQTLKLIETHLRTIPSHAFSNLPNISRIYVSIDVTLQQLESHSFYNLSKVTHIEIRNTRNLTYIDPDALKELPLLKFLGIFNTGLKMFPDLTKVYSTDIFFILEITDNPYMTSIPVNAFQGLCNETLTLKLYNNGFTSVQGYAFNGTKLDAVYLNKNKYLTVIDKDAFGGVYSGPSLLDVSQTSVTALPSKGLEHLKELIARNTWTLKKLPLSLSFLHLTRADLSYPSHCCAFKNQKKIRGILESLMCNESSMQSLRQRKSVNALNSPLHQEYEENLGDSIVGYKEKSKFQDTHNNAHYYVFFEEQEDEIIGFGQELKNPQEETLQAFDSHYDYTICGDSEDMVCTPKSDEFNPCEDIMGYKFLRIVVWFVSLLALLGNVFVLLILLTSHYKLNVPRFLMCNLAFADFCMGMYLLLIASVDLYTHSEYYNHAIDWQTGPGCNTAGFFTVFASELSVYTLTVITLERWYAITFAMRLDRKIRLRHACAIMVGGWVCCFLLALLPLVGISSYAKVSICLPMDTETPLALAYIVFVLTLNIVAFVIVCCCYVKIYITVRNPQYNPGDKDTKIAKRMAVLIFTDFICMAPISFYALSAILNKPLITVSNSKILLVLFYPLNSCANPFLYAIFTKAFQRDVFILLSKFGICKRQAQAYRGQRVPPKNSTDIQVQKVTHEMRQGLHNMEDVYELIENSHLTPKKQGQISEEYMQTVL
Outline: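 Antagonist mode: compound-treated TSHR-expressing HEK293 cells were stimulated with 1.5 ng/mL TSH (final) in presence of Ro20-1724 for 30 min at RT. HTRF cAMP detection after 1 h; each compound tested at 15 concentrations, triplicate.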

[18] = target: Estrogen receptor (Homo sapiens) (UniProt P03372); test: qHTS assay to identify small molecule antagonists of the estrogen receptor alpha (ER-alpha) signaling pathway using the BG1 cell line in the presence of 0.1 nM 17-beta-estradiol (AID 1259244); further: nearly all actives have a fitted effect of over 50% in size; further: potency means the concentration at half of the fitted maximal effect
Sequence of Estrogen receptor (Homo sapiens) (P03372 whole entry, looked up): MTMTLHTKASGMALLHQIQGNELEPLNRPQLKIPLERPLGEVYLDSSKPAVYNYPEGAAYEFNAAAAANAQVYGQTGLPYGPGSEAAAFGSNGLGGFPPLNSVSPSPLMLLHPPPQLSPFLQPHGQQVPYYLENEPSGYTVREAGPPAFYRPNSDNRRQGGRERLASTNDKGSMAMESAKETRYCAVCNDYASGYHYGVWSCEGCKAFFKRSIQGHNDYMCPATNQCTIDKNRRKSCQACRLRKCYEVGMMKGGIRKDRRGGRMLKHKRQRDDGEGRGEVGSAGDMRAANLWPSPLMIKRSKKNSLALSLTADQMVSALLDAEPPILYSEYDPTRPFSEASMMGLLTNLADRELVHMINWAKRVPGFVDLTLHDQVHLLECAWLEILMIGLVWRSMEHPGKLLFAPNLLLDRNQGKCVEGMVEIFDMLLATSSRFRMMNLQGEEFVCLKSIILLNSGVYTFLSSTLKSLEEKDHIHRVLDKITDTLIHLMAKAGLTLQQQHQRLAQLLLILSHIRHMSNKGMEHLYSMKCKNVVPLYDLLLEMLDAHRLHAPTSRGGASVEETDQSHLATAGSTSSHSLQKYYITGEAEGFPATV
Outline: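 VM7Luc4E2; 4xERE-luciferase; 0.1 nM E2 final; 22 h co-incubation, 37C; ONE-Glo luminescence after 30 min at room temperature.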

[19] = target: Estrogen receptor (Homo sapiens) (UniProt P03372); test: qHTS assay to identify small molecule agonists of the estrogen receptor alpha (ER-alpha) signaling pathway in the presence of an antagonist (AID 1259383; calls by dose curve; further: top concentration of the series differs between compounds; nearly all actives have a fitted effect of over 15% in size)
Outline: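 Using VM7Luc4E2 cells seeded 24hr before treatment, antagonist ICI-182,780 (10.0nM final) was added, followed by compounds at 15 concentrations. Plates incubated 22hr; ONE-Glo luminescence quantified reporter activity.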

[20] = target: Androgen receptor (Homo sapiens) (UniProt P10275); test: qHTS assay to identify small molecule agonists of the androgen receptor (AR) signaling pathway in the presence of an antagonist (AID 1259381; calls by dose curve; further: nearly all actives have a fitted effect of over 15% in size)
Sequence of Androgen receptor (Homo sapiens) (P10275 whole entry, looked up): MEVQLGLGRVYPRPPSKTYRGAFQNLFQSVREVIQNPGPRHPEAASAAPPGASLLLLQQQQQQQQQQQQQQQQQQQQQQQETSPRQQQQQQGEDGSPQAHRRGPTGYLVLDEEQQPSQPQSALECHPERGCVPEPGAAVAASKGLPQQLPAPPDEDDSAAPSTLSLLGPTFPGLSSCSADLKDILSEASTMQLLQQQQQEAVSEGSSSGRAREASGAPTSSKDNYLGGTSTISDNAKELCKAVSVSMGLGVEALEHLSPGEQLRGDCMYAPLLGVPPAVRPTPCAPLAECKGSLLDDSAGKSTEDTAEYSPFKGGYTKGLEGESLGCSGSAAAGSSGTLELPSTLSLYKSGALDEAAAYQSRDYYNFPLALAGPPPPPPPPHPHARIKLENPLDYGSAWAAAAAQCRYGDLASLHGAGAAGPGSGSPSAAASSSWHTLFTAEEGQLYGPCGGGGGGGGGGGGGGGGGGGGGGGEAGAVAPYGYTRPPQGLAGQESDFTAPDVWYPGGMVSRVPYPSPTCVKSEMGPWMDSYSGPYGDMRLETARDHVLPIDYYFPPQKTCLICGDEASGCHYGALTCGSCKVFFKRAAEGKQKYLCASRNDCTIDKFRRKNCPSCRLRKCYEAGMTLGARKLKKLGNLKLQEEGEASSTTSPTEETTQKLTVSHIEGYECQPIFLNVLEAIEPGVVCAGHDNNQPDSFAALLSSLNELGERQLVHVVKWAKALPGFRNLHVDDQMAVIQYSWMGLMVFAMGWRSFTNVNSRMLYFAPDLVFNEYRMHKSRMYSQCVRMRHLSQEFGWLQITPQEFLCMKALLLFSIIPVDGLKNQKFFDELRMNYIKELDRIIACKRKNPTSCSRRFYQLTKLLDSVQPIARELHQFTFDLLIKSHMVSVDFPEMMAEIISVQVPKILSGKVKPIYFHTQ
Outline: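 Using human MDA-kb2 cells with an MMTV promoter–luciferase construct (AR and GR response elements), agonist activity is scored under 3.0uM nilutamide (final) co-treatment; 16hr incubation, 37C, luminescence readout via ONE-Glo.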

| Compound | Potency [1] | Potency [2] | Potency [3] | outcome [4] | Potency [5] | outcome [6] | Potency [7] | Potency [8] | outcome [9] | Potency [10] | outcome [11] | Potency [12] | Potency [13] | Potency [14] | Potency [15] | outcome [16] | outcome [17] | Potency [18] | Potency [19] | Potency [20] |
| --- | --- | --- | --- | --- | --- | --- | --- | --- | --- | --- | --- | --- | --- | --- | --- | --- | --- | --- | --- | --- |
| O=C(O)CCCCCCCC(=O)O | inactive | inactive | inactive | inactive | inactive | inactive | inactive | inactive | inactive | inactive | inactive | inactive | inactive | inactive | inactive | inactive | inactive | – | – | – |
| CC(O)CN(CCN(CC(C)O)CC(C)O)CC(C)O (stereo not given) | inactive | inactive | inactive | inactive | inactive | inactive | inactive | inactive | inactive | inactive | inactive | inactive | inactive | inactive | inactive | inactive | inactive | – | – | – |
| CC(O)CO (stereo not given) | inactive | inactive | inactive | inactive | inactive | inactive | – | inactive | inactive | inactive | – | – | inactive | inactive | inactive | inactive | inactive | inactive | inactive | – |
| N=C(N)c1ccc(OCCCCCOc2ccc(C(=N)N)cc2)cc1 | inactive | inactive | inactive | inactive | 8.59 µM (active) and 9.26 µM (active) | inactive | – | inactive | inactive | 3.84 µM (active) and 2.33 µM (active) and 18.8 µM (active) | – | – | inactive | inactive | inactive | inactive | inactive | 13.6 µM (active) and 18.5 µM (active) | inactive | – |
| O=S(=O)(O)NC1CCCCC1 | inactive | inactive | inactive | inactive | inactive | inactive | inactive | inactive | inactive | inactive | – | – | inactive | inactive | inactive | inactive | inactive | – | – | – |
| CC(=O)OCC(COC(C)=O)OC(C)=O | inactive | inactive | inactive | inactive | inactive | inactive | inactive | inactive | inactive | inactive | inactive | inactive | inactive | inactive | inactive | inactive | inactive | – | – | – |
| O=C(O)c1[nH]n(-c2ccc(S(=O)(=O)O)cc2)c(=O)c1N=Nc1ccc(S(=O)(=O)O)cc1 | inactive | 48.7 µM (active) and 28.6 µM (active) | – | inactive | inactive | inactive | – | 30.7 µM (active) and 25.5 µM (active) | inactive | inactive and 57.1 µM (active) | – | – | 23.7 µM (active) and 54.6 µM (active) and 28.6 µM (active) | inactive | inactive | inactive | inactive | inactive | inactive | – |
| CCCN(CCC)S(=O)(=O)c1ccc(C(=O)O)cc1 | inactive | inactive | inactive | inactive | inactive | inactive | – | inactive | inactive | inactive | inactive | inactive | inactive | inactive | inactive | inactive | inactive | – | – | inactive |
| O=S(=O)(O)c1ccc2cc(O)ccc2c1 | inactive | inactive | inactive | – | inactive | inactive | inactive | inactive | inactive | inactive | – | – | inactive | inactive | inactive | – | – | – | – | – |
| C/C=C/c1ccc(OC)cc1 | inactive | inactive | inactive | inactive | inactive | inactive | – | inactive | inactive | inactive | inactive | inactive | inactive | inactive | inactive | inactive | inactive | – | – | – |
| CCCC(CCC)C(=O)O | inactive | inactive | inactive | inactive | inactive | inactive | – | inactive | inactive | inactive | – | – | inactive | inactive | inactive | inactive | inactive | inactive | inactive | – |
| CC(C)[C@@H]1CC[C@@H](C)C[C@H]1O | inactive | inactive | inactive | inactive | inactive | inactive | inactive | inactive | inactive | inactive and 31.6 µM (active) | inactive | inactive | inactive | inactive | inactive | inactive | inactive | – | – | inactive |
| O=NO | inactive | inactive | inactive | – | inactive | inactive | – | inactive | inactive | inactive | – | – | inactive | inactive | inactive | inactive | inactive | – | – | – |
| O=C(C1CCCCC1)N1CC(=O)N2CCc3ccccc3C2C1 (stereo not given) | inactive | inactive | inactive | inactive | inactive | inactive | – | inactive | inactive | inactive | – | – | inactive | 43.2 µM (active) and inactive | inactive | – | – | – | – | – |
| CCC1(c2ccccc2)C(=O)NCNC1=O | inactive | inactive | inactive | inactive | inactive | inactive | inactive | inactive | inactive | inactive | inactive | inactive | inactive | inactive | inactive | inactive | inactive | – | – | – |
| O=C(O)c1cc(N=Nc2ccc(S(=O)(=O)Nc3ccccn3)cc2)ccc1O | inactive | 24.4 µM (active) and 30.6 µM (active) | 27.4 µM (active) and inactive | inactive | 27.3 µM (active) | inactive | – | 21.8 µM (active) and 27.3 µM (active) | inactive | inactive | inactive | inactive | 30.7 µM (active) and 30.6 µM (active) | inactive | inactive | inactive | inactive | – | – | – |
